The record followed here is PubChem BioAssay AID686979 (National Center for Advancing Translational Sciences (NCATS), 2013).

Each structure is given as a SMILES string. In all, about 420,000 compounds went through this assay and about 50,000 (12%) were called active. Another 26% or so got no clear call; they are omitted. Calls follow the shape of the dose curve; as a rule, active = well fitted inhibition curve with a large enough effect; inconclusive = small, poorly fitted or top-dose-only effect; inactive = flat fitted curve, though single readings scatter. The list comes from a sample in which actives are over-represented; it also holds similar structures and randomly drawn compounds. A call without a number means that no potency is given here.
Potency is read from the fitted curve at half-maximal effect.

The assay is described as follows: qHTS for Inhibitors of human tyrosyl-DNA phosphodiesterase 1 (TDP1): qHTS in cells in presence of CPT. Also: nearly all actives have a fitted effect of over 55% in size. The note with it: chicken DT40 Tdp1-/-;hTDP1 cells + 20 nM CPT, ATP luminescence, 48 h; series mostly up to 46.2 µM. The procedure, abridged:
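Cell growth measured by CellTiter-Glo luminescence after a minimum 48 h, 37 C compound exposure with 20 nM CPT in Tdp1-knockout DT40 cells stably expressing hTDP1, seeded 400/well; qHTS titration format.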
For orientation: qHTS replaces the single test concentration by a dilution series.
In the case of `O=C(OCCN1CCOCC1)C1(c2ccccc2)CCCCC1`, the Potency entry was “inactive”.
As for `CC(CN1CCCCC1)c1ccccc1` (stereo not given), the Potency entry is “inactive”.
The same measure for `COc1ccc(OCc2n[nH]c(=S)n2N)cc1`: 18.4 µM (active); for `O=C(CSc1nnc(Nc2ccccc2F)s1)NC1CCCC1`: “inactive”.
The same measure for `O=C(c1ccc(F)cc1)N1CCC(C(=O)N2CCN(S(=O)(=O)c3ccccc3Br)CC2)CC1`: “inactive”; for `CCC1C(=O)NCCN1C(=O)c1ccc2nc(Cc3ccc(OC)cc3)oc2c1` (stereo not given): “inactive”; for `C=CCNC(=O)COc1coc(CN2CCN(Cc3ccccc3)CC2)cc1=O`: “inactive”.
The same measure for `Cc1nn(-c2ncccn2)c2c1C(=O)CC(C)(C)C2Br` (stereo not given): 20.6 µM (active); for `CCOc1ccc(S(=O)(=O)NCCC(=O)NCC(C)(C)N2CCOCC2)cc1`: “inactive”.
In the case of `COc1ccc(C(C)C)cc1-c1ccc2nncn2c1`, the Potency entry is “inactive”.
The same measure for `C[C@H](NC(=O)c1ccccc1Cl)C(=O)OCCOc1cccc(Cl)c1`: “inactive”; for `CCCCCCc1cc2cc(-c3nnc(-c4ccccc4)o3)c(=O)oc2cc1O`: 14.6 µM (active); for `N/C(Cc1ccc([N+](=O)[O-])cc1)=N\OC(=O)C1CCCCC1`: “inactive”.
Next, `O=C(Nc1cccc(Cl)c1)OCc1ccccn1`: “inactive”; `CCOc1ccc(N(C)S(=O)(=O)c2cnc[nH]2)cc1`: “inactive”.
The same measure for `C/C(=N\NC(=O)COc1ccc(C)cc1[N+](=O)[O-])c1ccc2c(c1)OCCO2`: “inactive”; for `CCN(CC(=O)Nc1ccc2c(c1)OCCO2)Cc1cc(=O)oc2cc(C)c(C)cc12`: “inactive”; for `O=C(Nc1ccncc1)c1ccc(Cl)c([N+](=O)[O-])c1`: 11.6 µM (active).
Regarding `COc1ccccc1CNC(=O)C1CCN(S(=O)(=O)c2ccc3c(c2)OCCO3)CC1`, the Potency result was “inactive”.
The same measure for `O=C(O)C1=CCCN(CCON=C(c2ccccc2)c2ccccc2)C1`: “inactive”.
Next, `COc1cc(/C=N/NC(=O)CCc2n[nH]c(=O)[nH]c2=O)ccc1O`: “inactive”; `Cc1cc(C)n(S(=O)(=O)c2cccc([N+](=O)[O-])c2)n1`: “inactive”; `Cc1cccc(NC(=O)CCN2CC(C)CC(C)C2)c1` (stereo not given): “inactive”.
Next, `O=C(Nc1nnc(-c2ccccc2)o1)c1cccc(S(=O)(=O)N2CCOCC2)c1`: 13 µM (active); `Cc1cc(NCc2ccco2)n2c(nc3ccccc32)c1C#N`: “inactive”.
Regarding `CC(C)(c1ccccc1)c1ccc(OCCN)cc1`, the Potency is 18.4 µM (active).
The same measure for `Cc1cc(C)n2nc(C(=O)OCC(=O)N(CCC#N)c3ccc(F)cc3)nc2n1`: “inactive”.
Next, `COc1ccc(-n2nc(C(=O)NCCc3ccc(Cl)cc3)c3c4ccccc4n(C)c3c2=O)cc1Cl`: 3.66 µM (active).
The same measure for `CN(Cc1c(F)cccc1Cl)C(=O)COC(=O)Cn1cnc2ccccc2c1=O`: “inactive”; for `COc1cc(CNCCSc2nnnn2C)ccc1OCc1ccc(Cl)cc1Cl`: 16.4 µM (active); for `CCCCN(CC)C(=O)c1ccc2c(c1)OCO2`: “inactive”.
For the compound `CC(C)Oc1ccc(C(CC(=O)N2CCOCC2)C(C)C)cc1` (stereo not given), the Potency entry is “inactive”.
The same measure for `Cc1ccc(S(=O)(=O)n2nc(OC(=O)C(C)(C)C)cc2N)cc1`: “inactive”; for `Cc1cc(C)cc(NC(=O)NC2CCCCCCC2)c1`: “inactive”.
As for `O=C(COC(=O)Cc1ccc(Cl)cc1Cl)NCc1ccco1`, the Potency entry is “inactive”.
